Assay results published in PubChem BioAssay (NCI).
This is part of a sample that, as a whole, favours compounds with a hit. Of some 83,000 tested, about 20% had one in any assay.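 Interpretation: 100, growth as untreated; towards 0, rising growth inhibition; 0, no net growth; 0 to -100, cell death. Compounds scoring below 10 were considered active.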 Values without a mark were called inactive. Calls of active or inactive are those of the source.

Experiments:
Assay in all cases: NCI-60 one-dose screen, 48 h (100 = growth as untreated, 0 = no growth, -100 = all killed)
HOP-62 NSCLC = conditions: 10 µM unless noted
NCI-H460 lung = conditions: 10 µM unless noted
786-0 renal = conditions: 10 µM unless noted
K-562 leukemia = conditions: 10 µM unless noted
MALME-3M melanoma = conditions: 10 µM unless noted
RXF 393 renal = conditions: 10 µM unless noted
SF-295 CNS = conditions: 10 µM unless noted
SF-539 CNS = conditions: 10 µM unless noted
UACC-257 melanoma = conditions: 10 µM unless noted
UO-31 renal = conditions: 10 µM unless noted
CAKI-1 renal = conditions: 10 µM unless noted
A498 renal = conditions: 10 µM unless noted
HL-60(TB) leukemia = conditions: 10 µM unless noted
MOLT-4 leukemia = conditions: 10 µM
RPMI-8226 leukemia = conditions: 10 µM unless noted
OVCAR-4 ovarian = conditions: 10 µM unless noted
BT-549 breast = conditions: 10 µM
HCC-2998 colon = conditions: 10 µM unless noted
A549/ATCC NSCLC = conditions: 10 µM unless noted
SNB-75 CNS = conditions: 10 µM unless noted

Work on `COc1ccccc1N1CCN(CCc2c[nH]c3cc4c(cc23)OCO4)CC1` yielded a growth (HOP-62 NSCLC) of 63.2%, a growth (NCI-H460 lung) of 51.6% and a growth (786-0 renal) of 79%. It also gave a growth (K-562 leukemia) of 76.3%, a growth (MALME-3M melanoma) of 92% and a growth (RXF 393 renal) of 75.8%. For the same molecule, the growth (SF-295 CNS) was 41%, the growth (SF-539 CNS) was 77.8% and the growth (UACC-257 melanoma) was 56.7%. For the same molecule, the growth (UO-31 renal) was 33.2%, the growth (CAKI-1 renal) was 75.5% and the growth (A498 renal) was 108%. For the same molecule, the growth (HL-60(TB) leukemia) was 64.8%, the growth (MOLT-4 leukemia) was 84.7% and the growth (RPMI-8226 leukemia) was 47.1%. For the same molecule, the growth (OVCAR-4 ovarian) was 99.2%, the growth (BT-549 breast) was 84.2% and the growth (HCC-2998 colon) was 92.6%.

`NCCc1cc(O)c(O)cc1O` showed a growth (HOP-62 NSCLC) of 105%, a growth (NCI-H460 lung) of 112% and a growth (A549/ATCC NSCLC) of 100%. The growth (786-0 renal) was 99.9%, the growth (K-562 leukemia) was 102% and the growth (RXF 393 renal) was 113%. It also gave a growth (SF-295 CNS) of 106%, a growth (UACC-257 melanoma) of 102% and a growth (SNB-75 CNS) of 95.9%. For the same molecule, the growth (CAKI-1 renal) was 100%, the growth (A498 renal) was 122% and the growth (HL-60(TB) leukemia) was 103%. It also gave a growth (MOLT-4 leukemia) of 86.5%, a growth (RPMI-8226 leukemia) of 48.4% and a growth (OVCAR-4 ovarian) of 99.5%. The growth (BT-549 breast) was 90.9% and the growth (HCC-2998 colon) was 103%.

With `Oc1ccc(O)c2c1C1(Cl)C(Cl)=C(Cl)C2(Cl)C1(Cl)Cl` the growth (HOP-62 NSCLC) was 47.4%, the growth (NCI-H460 lung) was 55.3% and the growth (A549/ATCC NSCLC) was 46.1%. It also gave a growth (786-0 renal) of 69.1%, a growth (K-562 leukemia) of 27.5% and a growth (MALME-3M melanoma) of 20%. The growth (RXF 393 renal) was 29.8%, the growth (SF-295 CNS) was 21.7% and the growth (SF-539 CNS) was 68.2%. The growth (UACC-257 melanoma) was 46.6%, the growth (UO-31 renal) was 44.2% and the growth (CAKI-1 renal) was 34.6%. For the same molecule, the growth (A498 renal) was 34.9%, the growth (HL-60(TB) leukemia) was 31% and the growth (MOLT-4 leukemia) was 54.3%. It also gave a growth (RPMI-8226 leukemia) of 64%, a growth (OVCAR-4 ovarian) of 54.1% and a growth (BT-549 breast) of 29.2%.

Molecule `Cc1cccc(N=C2c3cc([N+](=O)[O-])ccc3-c3c2cc([N+](=O)[O-])cc3[N+](=O)[O-])c1` has a growth (HOP-62 NSCLC) of 61.7%, a growth (NCI-H460 lung) of 33.5% and a growth (A549/ATCC NSCLC) of 72.1%. For the same molecule, the growth (786-0 renal) was 60%, the growth (K-562 leukemia) was 23.1% and the growth (RXF 393 renal) was 72.2%. For the same molecule, the growth (SF-295 CNS) was 97.8%, the growth (SF-539 CNS) was 97.7% and the growth (UACC-257 melanoma) was 90.8%. The growth (SNB-75 CNS) was 84.4%, the growth (CAKI-1 renal) was 67.8% and the growth (A498 renal) was 74.5%. For the same molecule, the growth (HL-60(TB) leukemia) was 46.7%, the growth (MOLT-4 leukemia) was 27.5% and the growth (RPMI-8226 leukemia) was -8.81% (active). It also gave a growth (OVCAR-4 ovarian) of 71.3% and a growth (BT-549 breast) of 81.8%.

For `CC1(C)N=C(N)N=C(N)N1c1cccc(C(=O)Nc2cccc(S(=O)(=O)F)c2)c1`, the growth (HOP-62 NSCLC) was 105%, the growth (NCI-H460 lung) was 97.3% and the growth (A549/ATCC NSCLC) was 104%. The growth (786-0 renal) was 99.5%, the growth (K-562 leukemia) was 118% and the growth (MALME-3M melanoma) was 88.9%. The growth (RXF 393 renal) was 92.2%, the growth (SF-295 CNS) was 84.9% and the growth (UACC-257 melanoma) was 93.9%. For the same molecule, the growth (SNB-75 CNS) was 80.2%, the growth (UO-31 renal) was 78.5% and the growth (CAKI-1 renal) was 98.8%. The growth (A498 renal) was 73.9%, the growth (HL-60(TB) leukemia) was 103% and the growth (MOLT-4 leukemia) was 112%. For the same molecule, the growth (RPMI-8226 leukemia) was 95.5%, the growth (OVCAR-4 ovarian) was 100% and the growth (BT-549 breast) was 107%. For the same molecule, the growth (HCC-2998 colon) was 98.5%.

For `C[C@]12CC[C@@H]3C4=C(CC[C@H]3[C@@H]1CC[C@@H]2O)CC(=O)CC4`, the growth (HOP-62 NSCLC) was 103%, the growth (NCI-H460 lung) was 105% and the growth (A549/ATCC NSCLC) was 98.4%. It also gave a growth (786-0 renal) of 106%, a growth (K-562 leukemia) of 96.9% and a growth (MALME-3M melanoma) of 116%. The growth (RXF 393 renal) was 100%, the growth (SF-295 CNS) was 102% and the growth (SF-539 CNS) was 103%. For the same molecule, the growth (UACC-257 melanoma) was 92.8%, the growth (UO-31 renal) was 92% and the growth (CAKI-1 renal) was 92%. For the same molecule, the growth (A498 renal) was 90.6%, the growth (HL-60(TB) leukemia) was 99.5% and the growth (MOLT-4 leukemia) was 89%. It also gave a growth (RPMI-8226 leukemia) of 91.8%, a growth (OVCAR-4 ovarian) of 111% and a growth (BT-549 breast) of 122%. The growth (HCC-2998 colon) was 104%.

`COc1ccc(/C=C\c2cc(OC)c(OC)c(OC)c2)cc1N/C=C\C(=O)c1c[nH]c2ccccc12` was tested, and the growth (HOP-62 NSCLC) was 39.3%, the growth (NCI-H460 lung) was 6.44% (active) and the growth (A549/ATCC NSCLC) was 28.4%. For the same molecule, the growth (786-0 renal) was 20.9%, the growth (K-562 leukemia) was 13.7% and the growth (MALME-3M melanoma) was 57.8%. For the same molecule, the growth (RXF 393 renal) was 29.2%, the growth (SF-295 CNS) was -11.8% (active) and the growth (SF-539 CNS) was -43.4% (active). The growth (UACC-257 melanoma) was 78.2%, the growth (SNB-75 CNS) was 19.1% and the growth (UO-31 renal) was 26.4%. The growth (A498 renal) was -13.6% (active), the growth (HL-60(TB) leukemia) was -11.4% (active) and the growth (MOLT-4 leukemia) was 14.4%. For the same molecule, the growth (RPMI-8226 leukemia) was 19.5%, the growth (BT-549 breast) was 6.79% (active) and the growth (HCC-2998 colon) was 21.4%.

`COc1cc(N(CCCl)CCCl)ccc1C=Nc1ccccc1C(=O)O` gave a growth (HOP-62 NSCLC) of 110%, a growth (NCI-H460 lung) of 81.1% and a growth (A549/ATCC NSCLC) of 92.6%. For the same molecule, the growth (786-0 renal) was 110%, the growth (K-562 leukemia) was 95% and the growth (RXF 393 renal) was 102%. It also gave a growth (SF-295 CNS) of 98%, a growth (SF-539 CNS) of 102% and a growth (UACC-257 melanoma) of 91%. The growth (SNB-75 CNS) was 85.8%, the growth (UO-31 renal) was 78.5% and the growth (CAKI-1 renal) was 98.7%. It also gave a growth (A498 renal) of 66.3%, a growth (HL-60(TB) leukemia) of 94.8% and a growth (MOLT-4 leukemia) of 97.2%. It also gave a growth (RPMI-8226 leukemia) of 97.2%, a growth (OVCAR-4 ovarian) of 104% and a growth (BT-549 breast) of 106%. The growth (HCC-2998 colon) was 88.2%.
